RE007 growth inh – less growth of the S. pombe RE007 Vpr strain. S. pombe RE007 Vpr strain, BacTiter-Glo ATP luminescence, 24 h. Potency, µM (series often up to 92.2 µM), most hits filed as inhibitors. actives 0.21% (n = 360,000). AID 651644; active means well fitted falling curve with a large enough effect; inconclusive means small, poorly fitted or top-dose-only effect; inactive means no such curve, though single readings can be large or run the other way; further: nearly all actives have a fitted effect of over 50% in size
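Fission yeast strain RE007, carrying one chromosomally integrated HIV-1 vpr copy, was seeded at OD 0.01 in PMG+AL medium with 23 nL pinned compound. After 24 h at 30 °C and 99% humidity, viability was read by BacTiter-Glo luminescence.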
Sm TGR block – blocks Schistosoma mansoni thioredoxin glutathione reductase; Q962Y6; purified TGR, DTNB reduction, TNB absorbance 405 nm; Potency, µM (top dose mostly 114 µM), hits mostly inhibitors; actives 3% (n = 360,000); further: nearly all actives have a fitted effect of over 60% in size
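First, TGR (20 nM dispensed) and NADPH were mixed with compound. Second, a 15 min room-temperature incubation followed. Third, further NADPH and then DTNB were added to start the reaction. Finally, TNB absorbance was monitored kinetically.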
AmpC inh no detg – blocks E. coli AmpC beta-lactamase in detergent-free assay; P00811; AmpC nitrocefin hydrolysis, absorbance 480 nm, 0.0001% Triton; Potency, µM (top dose mostly 57.1 µM), most hits filed as inhibitors; actives 0.52% (n = 330,000); further: nearly all actives have a fitted effect of over 20% in size
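AmpC (5.3 nM in the dispensed reagent) in 20 mM phosphate pH 7.0 with 0.01% (detergent screen) or 0.0001% Triton X-100 was preincubated with compounds for 15 min at room temperature. Nitrocefin was then added from an 800 uM solution, and hydrolysis was followed at 480 nm.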
AmpC detergent – inhibitors of E. coli AmpC beta-lactamase with detergent; AmpC hydrolysis of nitrocefin, absorbance 480 nm, 0.01% Triton; Potency, µM (doses to about 114 µM), hits mostly inhibitors; actives 0.041% (n = 370,000); further: nearly all actives have a fitted effect of over 25% in size
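20 mM phosphate pH 7.0 + 0.01% (detergent screen) or 0.0001% Triton X-100; 5.3 nM AmpC reagent; cpd preinc 15 min RT; nitrocefin (800 uM stock) to start; A480 q20 s × 4 min; Activity was normalised to no-enzyme and no-compound control wells.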
FBPA Giardia inh – blocks Giardia fructose-bisphosphate aldolase activity. Potency, µM (top dose mostly 59.6 µM), usual class: inhibitors. A8B2U2. actives 0.71% (n = 290,000). purified Giardia FBPA; further: nearly all actives have a fitted effect of over 55% in size
Target sequence (A8B2U2 whole entry, looked up): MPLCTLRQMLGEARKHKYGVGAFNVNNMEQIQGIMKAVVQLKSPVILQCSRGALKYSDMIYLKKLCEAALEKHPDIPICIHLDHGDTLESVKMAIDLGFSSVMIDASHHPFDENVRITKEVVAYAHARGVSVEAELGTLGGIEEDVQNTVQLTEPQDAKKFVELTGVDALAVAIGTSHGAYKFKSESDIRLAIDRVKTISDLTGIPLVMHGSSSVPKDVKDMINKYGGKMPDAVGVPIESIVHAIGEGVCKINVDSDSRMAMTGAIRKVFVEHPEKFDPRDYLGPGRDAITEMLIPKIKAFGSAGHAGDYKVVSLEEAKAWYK
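40 nM FBPA preincubated 10 min at RT with compound (up to 57.5 uM final), then substrate plus GAPDH/TPI/NAD/arsenate coupling and diaphorase/resazurin added. Fluorescence read after 20 min at RT, 525/598 nm.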
Each line names hits and unclear results; the compound was inactive in the other large screens; ! = a repeat was not active. Rows were chosen to be rich in hits. Some 3.4% of all compounds tested hit in one or more screens of this group. Unless noted, the call rests on the fitted dose curve; in most records, active means well fitted curve in the direction sought with a large enough effect; inconclusive means small, poorly fitted or top-dose-only effect, or another doubt; inactive means no such curve, though single readings can be large; an effect the other way counts as inactive or inconclusive.

COc1cc(OC)cc(C(=O)N[C@H](C(=O)OCC(=O)c2ccc(C)c([N+](=O)[O-])c2)C(C)C)c1	none (no result: Sm TGR block, AmpC detergent, FBPA Giardia inh)
CC1(C)CC(=O)C2=C(C1)OC(N)=C(C#N)C2c1ccccc1 (centres undefined)	AmpC detergent inconclusive
O=C1CC(N2CCCCC2)C(=O)N1c1ccccc1 (centres undefined)	RE007 growth inh 40µM, Sm TGR block 32µM, AmpC detergent inconclusive
CC(=O)NC(c1ccco1)c1ccc2cccnc2c1O (centres undefined)	AmpC detergent inconclusive, FBPA Giardia inh inconclusive
O=C1C(Cl)=C(NCC2CCCO2)C(=O)N1C1CCCCC1 (centres undefined)	none
O=C1SC(c2ccccc2)=C/C1=C\N1CCCCC1	none
CSc1ccc(C2C(C#N)=C(N)Oc3c2ccc(=O)c2c(C)oc(C)c32)cc1 (centres undefined)	Sm TGR block 28.2µM, FBPA Giardia inh inconclusive
O=C(NC1CCCC1)C(c1cccs1)N(C(=O)c1ccno1)c1ccccc1 (centres undefined)	AmpC detergent inconclusive
Cc1ccc(-c2cccc(NC(=O)C3C(C(=O)O)[C@@H]4C=C[C@H]3C4)c2)o1 (some centres undefined)	Sm TGR block 20µM
NS(=O)(=O)c1ccc(NC(=O)CSC2=NC(=O)C(c3ccccc3)C(=O)N2)cc1 (centres undefined)	AmpC detergent inconclusive
COC(=O)C1C2C=CC3(CN(Cc4ccco4)C(=O)C13)O2 (centres undefined)	Sm TGR block 28µM
COc1cc(NC(=O)Cn2ccsc2=N)c(C)cc1[N+](=O)[O-]	none
Cc1ccc2nc(Cl)c(-c3ccccc3)cc2c1	none (no result: Sm TGR block, AmpC inh no detg, AmpC detergent, FBPA Giardia inh)
Cc1ccccc1NS(=O)(=O)c1cc(C(=O)NCCC2=CCCCC2)ccc1C	AmpC inh no detg 10µM, AmpC detergent inconclusive
COc1ccc(N(C(=O)c2cccc(OC)c2OC)C2C=CS(=O)(=O)C2)c(OC)c1 (centres undefined)	none
COc1cc(OC)c2c(c1O)OC(c1ccccc1)CC2=O (centres undefined)	Sm TGR block 50.1µM
O=C(/C(Br)=C/Nc1cc(Cl)ccc1Cl)C(F)(F)F	Sm TGR block 22µM
O=C(CN1CCN(CCN2C(=O)c3cccc4cccc(c34)C2=O)CC1)c1ccc(F)cc1	Sm TGR block inconclusive
COc1ccc2cc(/C=C/C(=O)c3ccco3)c(Cl)nc2c1	Sm TGR block 45µM (no result: RE007 growth inh)
COc1cc(SC)ccc1C(=O)Nc1c(C)cccc1C	none
CCOc1ccc2nc(N3CCC(C(=O)NCCCN4CCOCC4)CC3)sc2c1	none
Cc1cc(C(=O)O)ccc1N/C=C1\CCCC(C)C1=O (centres undefined)	none
CCC(OC(=O)c1ccco1)C(=O)NCc1ccco1 (centres undefined)	AmpC detergent inconclusive
O=C(Nc1ccccc1Cl)c1cc(S(=O)(=O)N2CCCC(C(=O)O)C2)ccc1F (centres undefined)	none
O=C(OCC(=O)N1CCOCC1)c1ccc(Cl)nc1	none
O=C(NCCc1ccccc1)c1ccc(CS(=O)Cc2ccc(Cl)cc2)o1 (centres undefined)	Sm TGR block 35µM!
Cc1cccc(NCCC(=O)c2ccc([N+](=O)[O-])cc2)c1C	RE007 growth inh 35µM (no result: Sm TGR block)
O=C(Cn1c(=O)nc(-c2ccccc2)c2ccccc21)Nc1cccc(C(F)(F)F)c1	none (no result: RE007 growth inh, AmpC inh no detg, FBPA Giardia inh)
O=C(CNC1CCCCCC1)Nc1ccc(S(=O)(=O)NC2CC2)cc1	AmpC inh no detg 0.159µM
Oc1ccc(-c2cnns2)c(O)c1	Sm TGR block 79.4µM
CC(C)[C@]1(O)[C@@H](OC(=O)c2ccc[nH]2)[C@@]2(O)[C@@]3(C)C[C@]4(O)O[C@@]5([C@H](O)[C@@H](C)CC[C@]35O)[C@@]2(O)C41C	none (no result: RE007 growth inh, Sm TGR block, AmpC inh no detg, AmpC detergent)
Cc1ccc(NC(=S)NC(=O)C2CC2)cc1Cl	Sm TGR block inconclusive (no result: FBPA Giardia inh)
O=C(NN1C(=O)C2C3C=CC(O3)C2C1=O)c1cccc(Br)c1 (centres undefined)	Sm TGR block 22µM
CN1CCN(C2CCN(Cc3ccc(O)c4ncccc34)CC2)CC1	Sm TGR block 1.6µM, AmpC detergent inconclusive (no result: RE007 growth inh, FBPA Giardia inh)

High-throughput results deposited in PubChem by National Center for Advancing Translational Sciences (NCATS).
